Laboratory results taken from the supplement of paper PMC11732987, “Enantioselective OTUD7B fragment discovery through chemoproteomics screening and high-throughput optimisation” (Communications Chemistry, 2025).

Columns and labels:
Assay in all cases: log2 ratio of Biotin-Ahx-Ub-VS probe labelling (fragment/DMSO); higher = less target engagement (more negative = stronger competition), active = hit call of the paper (q ≤ 0.05, log2 ratio ≤ -1)
Settings in all cases: compound concentration: 200 uM; treatment time: 3 h
UniProt O00507 = target: UniProt O00507
Chain of UniProt O00507 (O00507 whole entry, the tested form may be a part): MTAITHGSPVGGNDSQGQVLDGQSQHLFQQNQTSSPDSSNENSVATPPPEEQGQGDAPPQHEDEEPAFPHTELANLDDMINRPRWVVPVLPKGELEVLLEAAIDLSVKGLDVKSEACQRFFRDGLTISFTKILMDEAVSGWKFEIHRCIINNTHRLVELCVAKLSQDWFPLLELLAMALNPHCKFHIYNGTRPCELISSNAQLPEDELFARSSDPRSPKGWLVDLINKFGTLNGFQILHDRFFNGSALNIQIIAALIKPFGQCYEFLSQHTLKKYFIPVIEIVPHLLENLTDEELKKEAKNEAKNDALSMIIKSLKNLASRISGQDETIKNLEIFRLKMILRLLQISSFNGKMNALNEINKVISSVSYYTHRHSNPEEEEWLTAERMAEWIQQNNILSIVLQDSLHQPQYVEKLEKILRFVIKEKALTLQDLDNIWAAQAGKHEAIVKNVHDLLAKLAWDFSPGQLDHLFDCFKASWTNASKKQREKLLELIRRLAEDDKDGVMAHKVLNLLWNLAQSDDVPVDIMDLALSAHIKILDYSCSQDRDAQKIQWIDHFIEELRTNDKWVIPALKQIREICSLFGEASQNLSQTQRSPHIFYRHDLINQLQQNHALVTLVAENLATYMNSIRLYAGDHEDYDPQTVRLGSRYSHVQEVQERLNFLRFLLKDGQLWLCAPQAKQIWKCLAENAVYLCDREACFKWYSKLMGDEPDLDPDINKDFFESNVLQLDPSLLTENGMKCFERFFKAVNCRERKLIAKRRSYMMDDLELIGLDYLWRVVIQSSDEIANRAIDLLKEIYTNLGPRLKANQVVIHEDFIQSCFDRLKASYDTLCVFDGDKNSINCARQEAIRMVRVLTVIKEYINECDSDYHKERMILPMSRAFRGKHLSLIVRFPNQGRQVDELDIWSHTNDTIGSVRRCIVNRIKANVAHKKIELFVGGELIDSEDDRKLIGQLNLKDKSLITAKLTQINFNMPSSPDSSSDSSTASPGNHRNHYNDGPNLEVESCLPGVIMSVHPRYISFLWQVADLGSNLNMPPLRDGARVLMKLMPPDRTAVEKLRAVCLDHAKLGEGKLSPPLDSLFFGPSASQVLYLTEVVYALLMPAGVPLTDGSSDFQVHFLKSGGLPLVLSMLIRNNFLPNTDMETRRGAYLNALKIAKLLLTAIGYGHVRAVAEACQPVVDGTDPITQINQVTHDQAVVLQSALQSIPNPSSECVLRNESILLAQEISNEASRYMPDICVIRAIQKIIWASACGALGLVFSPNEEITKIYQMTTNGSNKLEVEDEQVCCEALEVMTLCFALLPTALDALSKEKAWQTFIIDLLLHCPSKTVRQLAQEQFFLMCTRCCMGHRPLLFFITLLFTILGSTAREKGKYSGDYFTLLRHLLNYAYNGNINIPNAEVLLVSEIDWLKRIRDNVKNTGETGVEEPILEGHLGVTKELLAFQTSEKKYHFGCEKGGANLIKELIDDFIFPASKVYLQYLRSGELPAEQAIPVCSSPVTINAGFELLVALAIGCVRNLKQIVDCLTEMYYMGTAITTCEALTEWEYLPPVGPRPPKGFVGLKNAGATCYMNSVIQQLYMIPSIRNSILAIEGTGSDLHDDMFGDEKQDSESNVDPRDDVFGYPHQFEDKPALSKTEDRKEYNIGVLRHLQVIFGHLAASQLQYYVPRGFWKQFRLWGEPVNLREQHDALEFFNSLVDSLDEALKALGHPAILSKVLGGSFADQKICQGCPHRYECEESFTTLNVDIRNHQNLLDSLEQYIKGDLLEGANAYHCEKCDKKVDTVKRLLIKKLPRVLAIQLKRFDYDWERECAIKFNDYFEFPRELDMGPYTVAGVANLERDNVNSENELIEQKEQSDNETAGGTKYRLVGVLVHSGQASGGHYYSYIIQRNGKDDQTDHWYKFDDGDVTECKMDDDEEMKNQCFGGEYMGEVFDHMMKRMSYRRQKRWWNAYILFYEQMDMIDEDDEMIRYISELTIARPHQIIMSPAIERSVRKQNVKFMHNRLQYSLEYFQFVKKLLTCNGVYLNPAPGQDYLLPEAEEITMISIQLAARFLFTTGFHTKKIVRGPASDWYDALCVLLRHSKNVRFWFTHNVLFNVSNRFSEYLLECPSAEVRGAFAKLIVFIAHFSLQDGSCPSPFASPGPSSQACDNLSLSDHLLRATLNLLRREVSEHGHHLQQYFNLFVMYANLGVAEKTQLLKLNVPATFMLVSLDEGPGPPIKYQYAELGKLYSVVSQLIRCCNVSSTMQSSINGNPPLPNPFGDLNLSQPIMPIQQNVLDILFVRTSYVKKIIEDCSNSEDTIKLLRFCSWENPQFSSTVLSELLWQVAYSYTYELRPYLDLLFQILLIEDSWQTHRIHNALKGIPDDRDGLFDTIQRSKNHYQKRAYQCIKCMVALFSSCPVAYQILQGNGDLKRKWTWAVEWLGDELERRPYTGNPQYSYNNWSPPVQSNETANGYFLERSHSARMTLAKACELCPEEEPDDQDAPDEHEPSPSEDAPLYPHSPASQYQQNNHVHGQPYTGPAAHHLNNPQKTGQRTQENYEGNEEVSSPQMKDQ
Summary of the method: (§1)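 In triplicate, 495 µg of HEK293T lysate per sample was incubated with fragment at 200 µM or vehicle for 3 h. Biotin-Ahx-Ub-VS was then added to 0.5 µM final for 1 h, and labelled DUBs were captured with NeutrAvidin, digested with LysC and trypsin, and measured by diaPASEF LC-MS/MS. Data are average log2 fragment/vehicle ratios by unpaired t-test from global-median-normalised Spectronaut label-free quantities, restricted to proteins with ≥2 unique peptides.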

UniProt P51784 = target: UniProt P51784
Chain of UniProt P51784 (P51784 whole entry): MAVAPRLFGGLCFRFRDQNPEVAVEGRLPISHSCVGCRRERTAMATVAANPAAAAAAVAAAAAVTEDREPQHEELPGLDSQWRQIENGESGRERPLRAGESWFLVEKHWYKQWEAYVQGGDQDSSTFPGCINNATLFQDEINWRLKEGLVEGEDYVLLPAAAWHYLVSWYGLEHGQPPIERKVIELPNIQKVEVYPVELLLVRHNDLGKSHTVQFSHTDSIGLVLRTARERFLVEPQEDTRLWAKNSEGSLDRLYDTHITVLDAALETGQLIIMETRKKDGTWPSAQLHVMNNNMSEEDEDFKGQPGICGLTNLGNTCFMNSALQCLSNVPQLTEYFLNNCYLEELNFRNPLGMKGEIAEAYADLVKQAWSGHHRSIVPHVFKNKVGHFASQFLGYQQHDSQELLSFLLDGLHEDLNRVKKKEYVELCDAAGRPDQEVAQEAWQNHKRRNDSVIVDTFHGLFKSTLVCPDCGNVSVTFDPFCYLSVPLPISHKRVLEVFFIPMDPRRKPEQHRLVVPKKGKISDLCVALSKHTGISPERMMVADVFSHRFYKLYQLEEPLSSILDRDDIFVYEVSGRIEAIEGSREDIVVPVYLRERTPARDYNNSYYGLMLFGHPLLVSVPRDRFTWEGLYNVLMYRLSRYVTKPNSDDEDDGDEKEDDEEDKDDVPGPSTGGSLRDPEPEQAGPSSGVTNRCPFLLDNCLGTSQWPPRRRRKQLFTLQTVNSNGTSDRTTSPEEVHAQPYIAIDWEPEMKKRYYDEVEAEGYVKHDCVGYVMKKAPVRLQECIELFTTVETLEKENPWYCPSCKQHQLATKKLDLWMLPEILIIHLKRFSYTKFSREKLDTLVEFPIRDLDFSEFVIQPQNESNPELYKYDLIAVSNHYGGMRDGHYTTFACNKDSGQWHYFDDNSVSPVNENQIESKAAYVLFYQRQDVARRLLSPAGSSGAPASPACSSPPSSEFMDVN
Summary of the method: as §1

UniProt Q5T2D3 = target: T1, UniProt Q5T2D3
T1 sequence (whole entry): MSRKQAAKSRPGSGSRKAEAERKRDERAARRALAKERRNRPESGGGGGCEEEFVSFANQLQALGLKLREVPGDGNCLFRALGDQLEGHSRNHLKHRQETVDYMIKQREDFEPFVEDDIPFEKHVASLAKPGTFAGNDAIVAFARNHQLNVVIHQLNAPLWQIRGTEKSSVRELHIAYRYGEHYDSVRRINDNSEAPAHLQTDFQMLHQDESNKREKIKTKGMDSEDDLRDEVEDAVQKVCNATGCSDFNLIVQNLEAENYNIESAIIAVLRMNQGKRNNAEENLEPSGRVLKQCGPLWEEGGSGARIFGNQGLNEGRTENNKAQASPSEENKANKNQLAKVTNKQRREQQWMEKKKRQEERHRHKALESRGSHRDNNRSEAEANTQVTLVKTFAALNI
Summary of the method: as §1

UniProt Q8TE49 = target: T2, UniProt Q8TE49
T2 sequence (whole entry): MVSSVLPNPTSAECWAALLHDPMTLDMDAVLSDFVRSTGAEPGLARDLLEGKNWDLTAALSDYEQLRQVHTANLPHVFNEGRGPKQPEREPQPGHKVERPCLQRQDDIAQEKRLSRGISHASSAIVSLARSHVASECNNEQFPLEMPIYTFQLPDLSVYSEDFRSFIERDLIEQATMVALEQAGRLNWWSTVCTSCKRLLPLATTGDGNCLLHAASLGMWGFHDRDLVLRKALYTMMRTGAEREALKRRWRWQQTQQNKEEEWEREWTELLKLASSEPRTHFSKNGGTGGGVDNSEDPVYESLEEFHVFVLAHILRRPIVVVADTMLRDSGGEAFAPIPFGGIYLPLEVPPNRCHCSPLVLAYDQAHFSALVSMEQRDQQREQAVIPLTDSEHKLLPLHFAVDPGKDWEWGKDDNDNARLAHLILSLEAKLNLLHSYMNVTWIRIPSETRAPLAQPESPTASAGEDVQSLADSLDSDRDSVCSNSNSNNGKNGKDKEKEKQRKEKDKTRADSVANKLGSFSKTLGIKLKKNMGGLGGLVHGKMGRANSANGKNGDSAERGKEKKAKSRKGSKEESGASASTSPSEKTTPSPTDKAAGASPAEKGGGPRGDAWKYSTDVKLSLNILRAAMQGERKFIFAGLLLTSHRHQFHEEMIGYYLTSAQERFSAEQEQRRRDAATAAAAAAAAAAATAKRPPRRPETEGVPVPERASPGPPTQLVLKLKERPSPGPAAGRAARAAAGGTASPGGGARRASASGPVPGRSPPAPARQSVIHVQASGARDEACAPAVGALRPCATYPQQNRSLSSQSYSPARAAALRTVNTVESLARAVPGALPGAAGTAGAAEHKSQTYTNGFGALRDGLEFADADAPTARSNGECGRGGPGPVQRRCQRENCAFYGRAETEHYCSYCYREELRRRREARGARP
Summary of the method: as §1

UniProt Q9P2H5 = target: T3, UniProt Q9P2H5
T3 sequence (whole entry): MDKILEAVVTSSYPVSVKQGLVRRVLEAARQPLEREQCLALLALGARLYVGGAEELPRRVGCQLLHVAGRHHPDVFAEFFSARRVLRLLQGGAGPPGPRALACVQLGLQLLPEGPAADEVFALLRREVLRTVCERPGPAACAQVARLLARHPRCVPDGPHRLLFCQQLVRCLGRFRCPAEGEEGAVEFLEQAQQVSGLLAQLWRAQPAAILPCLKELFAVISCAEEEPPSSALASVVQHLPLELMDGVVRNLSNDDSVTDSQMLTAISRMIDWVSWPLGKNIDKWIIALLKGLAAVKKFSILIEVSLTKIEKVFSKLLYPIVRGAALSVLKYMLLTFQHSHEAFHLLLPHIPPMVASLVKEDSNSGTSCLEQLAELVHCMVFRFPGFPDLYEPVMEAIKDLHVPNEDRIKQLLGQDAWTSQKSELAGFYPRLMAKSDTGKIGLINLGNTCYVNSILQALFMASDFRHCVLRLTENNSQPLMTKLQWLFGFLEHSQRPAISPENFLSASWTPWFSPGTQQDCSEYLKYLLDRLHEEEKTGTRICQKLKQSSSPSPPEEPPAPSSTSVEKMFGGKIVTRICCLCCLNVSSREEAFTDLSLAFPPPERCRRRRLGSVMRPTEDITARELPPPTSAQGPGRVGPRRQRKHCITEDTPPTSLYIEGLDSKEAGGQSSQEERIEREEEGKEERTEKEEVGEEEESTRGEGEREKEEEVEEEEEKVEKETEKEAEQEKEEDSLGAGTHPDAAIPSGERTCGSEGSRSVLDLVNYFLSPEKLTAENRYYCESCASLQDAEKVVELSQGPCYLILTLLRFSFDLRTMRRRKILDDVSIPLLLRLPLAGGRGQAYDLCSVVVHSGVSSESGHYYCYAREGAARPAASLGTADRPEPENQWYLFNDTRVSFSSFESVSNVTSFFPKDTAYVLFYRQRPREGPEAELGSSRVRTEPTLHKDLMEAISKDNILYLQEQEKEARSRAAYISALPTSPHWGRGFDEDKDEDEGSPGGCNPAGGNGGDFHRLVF
Summary of the method: as §1

UniProt Q9UGI0 = target: T4, UniProt Q9UGI0
T4 sequence (whole entry): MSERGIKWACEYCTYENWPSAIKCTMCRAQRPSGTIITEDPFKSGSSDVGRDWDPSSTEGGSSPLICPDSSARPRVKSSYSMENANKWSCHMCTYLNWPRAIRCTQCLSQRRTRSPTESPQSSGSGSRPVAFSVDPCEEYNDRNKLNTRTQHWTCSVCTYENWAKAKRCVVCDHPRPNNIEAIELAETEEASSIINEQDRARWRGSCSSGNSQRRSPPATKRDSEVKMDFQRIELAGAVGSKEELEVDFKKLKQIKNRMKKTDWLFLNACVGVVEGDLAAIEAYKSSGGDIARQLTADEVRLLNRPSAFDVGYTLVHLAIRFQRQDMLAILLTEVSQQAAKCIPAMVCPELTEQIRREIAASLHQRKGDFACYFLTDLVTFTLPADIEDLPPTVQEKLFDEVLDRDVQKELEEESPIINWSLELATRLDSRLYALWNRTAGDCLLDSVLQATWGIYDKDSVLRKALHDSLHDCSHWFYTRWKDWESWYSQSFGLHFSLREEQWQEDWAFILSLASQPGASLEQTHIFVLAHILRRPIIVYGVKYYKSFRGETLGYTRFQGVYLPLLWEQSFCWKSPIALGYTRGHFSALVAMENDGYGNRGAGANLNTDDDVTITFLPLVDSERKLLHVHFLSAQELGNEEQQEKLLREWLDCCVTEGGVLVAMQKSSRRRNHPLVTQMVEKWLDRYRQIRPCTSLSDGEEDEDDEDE
Summary of the method: as §1

YOD1 = target: T5, YOD1 (UniProt Q5VVQ6)
T5 sequence (whole entry): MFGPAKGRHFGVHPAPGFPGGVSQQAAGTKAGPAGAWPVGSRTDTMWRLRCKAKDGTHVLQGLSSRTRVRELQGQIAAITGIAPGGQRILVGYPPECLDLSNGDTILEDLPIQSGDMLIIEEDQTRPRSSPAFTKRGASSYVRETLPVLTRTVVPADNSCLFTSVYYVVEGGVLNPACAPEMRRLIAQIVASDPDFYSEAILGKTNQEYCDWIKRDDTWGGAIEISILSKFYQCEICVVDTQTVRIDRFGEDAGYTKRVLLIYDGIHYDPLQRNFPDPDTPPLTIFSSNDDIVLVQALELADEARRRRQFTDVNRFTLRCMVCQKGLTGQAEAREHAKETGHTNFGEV
Summary of the method: as §1

Measured: log2 ratio of Biotin-Ahx-Ub-VS probe labelling

O=C(CCl)N1CC=C(c2c[nH]c3ccccc23)CC1
active: UniProt O00507 -1.28 | UniProt Q9UGI0 -1.14
inactive: UniProt P51784 -0.291 | UniProt Q5T2D3 -0.405 | UniProt Q8TE49 -0.72 | UniProt Q9P2H5 -0.734 | YOD1 -0.219

N#Cc1cnn(-c2ccccc2)c1NC(=O)CCl
active: UniProt Q8TE49 -1.4 | UniProt Q9UGI0 -1.04
inactive: UniProt O00507 -0.331 | UniProt P51784 -0.12 | UniProt Q5T2D3 -0.209 | UniProt Q9P2H5 -0.407 | YOD1 -0.327

O=C(CCl)N1CCCCC12CCOCC2
inactive: UniProt O00507 -0.561 | UniProt P51784 -0.343 | UniProt Q5T2D3 -0.414 | UniProt Q8TE49 -0.444 | UniProt Q9P2H5 -0.444 | UniProt Q9UGI0 -0.517 | YOD1 -0.518

O=C(CN1CCN(C(=O)CCl)CC1)Nc1cccc(F)c1
inactive: UniProt O00507 0.00838 | UniProt P51784 -0.0576 | UniProt Q5T2D3 -0.264 | UniProt Q8TE49 -0.292 | UniProt Q9P2H5 -0.486 | UniProt Q9UGI0 -0.37 | YOD1 0.0312

CC(c1ccccc1)N(C)C(=O)CCl (stereo not drawn)
inactive: UniProt O00507 -0.143 | UniProt P51784 -0.169 | UniProt Q5T2D3 -0.0617 | UniProt Q8TE49 -0.555 | UniProt Q9P2H5 -0.0284 | UniProt Q9UGI0 -0.295 | YOD1 0.101

Cc1ccc(N(CCC#N)C(=O)CCl)cc1C
inactive: UniProt O00507 -0.369 | UniProt P51784 -0.0613 | UniProt Q5T2D3 -0.0739 | UniProt Q9P2H5 -0.14 | YOD1 0.0402
active: UniProt Q8TE49 -2.2 | UniProt Q9UGI0 -1.49

COc1ccc(Cl)cc1NC(=O)CCl
inactive: UniProt O00507 -0.985 | UniProt P51784 -0.276 | UniProt Q5T2D3 -0.485 | UniProt Q8TE49 -0.837 | UniProt Q9P2H5 -0.335 | UniProt Q9UGI0 -0.741 | YOD1 -0.669

COc1ccc(CN(C)C(=O)CCl)cc1
inactive: UniProt O00507 -0.339 | UniProt P51784 0.00264 | UniProt Q5T2D3 -0.273 | UniProt Q8TE49 -0.895 | UniProt Q9P2H5 0.0343 | UniProt Q9UGI0 -0.846 | YOD1 -0.295

O=C(CCl)N1CCCCCC1c1ncon1 (stereo not drawn)
inactive: UniProt O00507 -0.0474 | UniProt P51784 -0.00586 | UniProt Q5T2D3 -0.23 | UniProt Q8TE49 -0.401 | UniProt Q9P2H5 -0.21 | UniProt Q9UGI0 -0.661 | YOD1 0.022
